ALDH1A1 block: qHTS Assay for Inhibitors of Aldehyde Dehydrogenase 1 (ALDH1A1). Aldehyde dehydrogenase 1A1 (Homo sapiens), P00352. Purified ALDH1A1, NADH fluorescence, propionaldehyde substrate. Potency, µM (doses to about 75.3 µM), actives largely listed as inhibitors. 220,000 tested, 7.3% active
PNC inhibitor: High Content Assay for Compounds that inhibit the Assembly of the Perinucleolar Compartment; activity change (PNC), negative = inhibition, % at 10 µM; PC3M PTB-GFP, PNC prevalence imaging, 16 h; stronger effect = lower value; 140,000 tested, 3.1% active;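 active = readout at or below -70, meaning at least 70% loss of cells showing the perinucleolar compartment, a nuclear body marking cancer cells; inconclusive = readout between -30 and a set limit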
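PC3M cells stably expressing PTB-GFP, 750–1000 cells/well, treated 16 h at 37 °C with compound (23 nl of library stock), in duplicate. After paraformaldehyde fixation and Hoechst stain, imaged at 20x; PNC prevalence scored by image analysis.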
HPGD block: qHTS Assay for Inhibitors of HPGD (15-Hydroxyprostaglandin Dehydrogenase). 15-hydroxyprostaglandin dehydrogenase [NAD(+)] (Homo sapiens), P15428. purified HPGD, NADH fluorescence kinetic, PGE2 substrate. Potency, µM, hits mostly inhibitors. 150,000 tested, 4.3% active
Target sequence (P15428 whole entry, looked up): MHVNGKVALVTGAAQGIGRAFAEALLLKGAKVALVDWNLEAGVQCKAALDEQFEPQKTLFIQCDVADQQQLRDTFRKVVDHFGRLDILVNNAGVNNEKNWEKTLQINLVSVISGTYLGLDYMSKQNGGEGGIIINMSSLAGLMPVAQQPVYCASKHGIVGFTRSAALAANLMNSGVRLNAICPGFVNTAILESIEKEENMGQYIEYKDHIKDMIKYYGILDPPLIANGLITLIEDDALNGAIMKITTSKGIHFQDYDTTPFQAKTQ
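NADH formation kinetics: reaction with 30 uM PGE2 and 1 mM NAD+ (final), 20 nM enzyme, Tris-HCl pH 8 with Tween 20, after 15 min compound preincubation at room temperature. Fluorescence change, last versus first of five reads.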
Numbers stand for hits; 0 = inactive; ? = inconclusive; - = no result given; [ ] = dose if it differs, or a comment. The list is not random: actives were taken first. Their share in the collection is about 11%. Unless noted, calls come from the whole dose curve; as a rule, active = well fitted inhibition curve with a large enough effect (not every such curve was filed as active); inconclusive = small, poorly fitted or top-dose-only effect, or another doubt; inactive = no such curve, though single readings can be large or run the other way.

SMILES	ALDH1A1 block	PNC inhibitor	HPGD block
CSC1=Nc2sc3c(c2C2=NCCN12)CCCC3	14µM	0	-
CN(C)C(=O)CSc1nnc(Cc2ccccc2)n1CC1CCCO1 (stereo unspecified)	0	-	-
S=c1[nH]ncn1/N=C/c1ccc(Br)cc1	31.6µM	0	22.4µM
O=C(c1cccc(C(F)(F)F)c1)N1CCCCCC1	0	0	?
Cc1cccn2c(=O)c(C=O)c(N3CC(C)OC(C)C3)nc12 (stereo unspecified)	0	-	-
COc1c(Cl)ccc(Cl)c1C(=O)NC(=S)N1CCOCC1	0	-	-
CN(C)C(=O)c1nc2ccc(Cl)cn2c1CN1CCCC(OCc2ccccc2)C1 (stereo unspecified)	0	-	-
COc1ccccc1N1CCN(C(=O)c2cc3c(=O)n(C)c4ccccc4c3n2C)CC1	?	-88	0
Nc1cc(=O)[nH]c(SCc2nnnn2-c2ccc(Cl)cc2)n1	0	0	0
CC(OC(=O)C1=COCCO1)C(=O)Nc1cc(S(=O)(=O)N2CCCCC2)ccc1Cl (stereo unspecified)	0	-	-
O=C(CSc1nnnn1C1CCCC1)NCc1ccccc1	?	0	0
S=C(c1nc2ccccc2[nH]1)N1CCOCC1	12.6µM	?	?
O=c1[nH]c(=O)n(-c2ccccc2)c2c1C(C(F)(F)F)(C(F)(F)F)N=C(CCC1CCCCC1)N2	0	0	?
COc1ccc(C2C(C(=O)/C=C/c3ccco3)=C(O)C(=O)N2CCN2CCOCC2)cc1 (stereo unspecified)	20µM	-	-
COc1cc(C(=O)N2CCN(C(=O)c3ccco3)CC2)c([N+](=O)[O-])cc1OC	0	-	-
C=C(C)COc1ccc(-c2[nH]ncc2Oc2ccccc2OC)c(O)c1	0	?	0
CC1(C)S[C@@H]2[C@H](NC(=O)[C@H](N)c3ccccc3)C(=O)N2[C@H]1C(=O)O	0	0	?
COc1ccc2c(c1)O[C@H](c1ccc3c(c1)OCO3)[C@@H](OC(=O)NS(=O)(=O)c1ccc(F)cc1)C2=O	0	-	0
COc1ccc(OCC(=O)Nc2sc3c(c2C(=O)NCC2CCCO2)CCC3)cc1 (stereo unspecified)	?	0	0
C/C(=N\NC(=S)NC(C)C)c1cccc([N+](=O)[O-])c1	0	0	0
Cc1ccc(S(=O)(=O)N2CCN(C(=O)CC(C)C)CC2)cc1	0	-	-
CCOC(=O)N1CCN(C(=O)c2cc3c(=O)[nH]c4ccccc4c3s2)CC1	?	-118.9	0
CCOP(=O)(OCC)/C(C#N)=C/c1ccc([N+](=O)[O-])cc1	0	-	-
CCOc1cc(C(C#N)N2CCOCC2)ccc1OC (stereo unspecified)	?	?	0
Cn1c(=O)[nH]c(=O)c2c1nc(N1CCCC1)n2CC(O)COc1ccccc1 (stereo unspecified)	0	?	0
SMILES	ALDH1A1 block	PNC inhibitor	HPGD block
CC(=O)N(C)c1ccc(NC(=O)COc2ccc(Br)cc2C)cc1	0	0	0
Cc1cc2c(c(=O)n1Cc1ccco1)C(c1cccnc1)C(C#N)=C(N)O2 (stereo unspecified)	7.5µM	?	0
CCCCCNC(=O)C1CC(=O)OC12CCCCC2 (stereo unspecified)	0	-	-
CCCCC(CCC(=O)NNC(=O)Cc1ccccc1)C(=O)O (stereo unspecified)	0	0	0
O=[N+]([O-])c1ccc(Cl)c2cccnc12	18µM	-	-
CCCNC(=O)Nc1ccc(NC(C)=O)cc1	0	-	-
COc1cccc(-n2c(SCC(=O)Nc3nccs3)nnc2-c2ccoc2C)c1	?	-100	0
CCCc1noc2c1C(c1cc(Br)ccc1F)C(C#N)=C(N)N2 (stereo unspecified)	11.2µM	-	-
CC(=O)c1cc(CN2C(=O)CCC2=O)cs1	0	?	0
O=c1cc(CO)oc(C(Nc2ccccn2)c2ccc(C(F)(F)F)cc2)c1O (stereo unspecified)	?	0	0
O=C(NC(=S)Nc1ccccc1C(F)(F)F)c1ccccc1F	0	-	-
Cc1ccc(NCc2ccccc2OCc2ccccc2F)cc1	0	0	0
CN1c2ccsc2/C(=N/Nc2ccccc2)CS1(=O)=O	12.6µM	-	-
CC(=O)Nc1ccc(NC(=O)C(C)OC(=O)CN(C)S(=O)(=O)c2ccc(Cl)cc2)cc1 (stereo unspecified)	0	-113	0
N#CC1=C(N)Oc2ccc3ccc(O)cc3c2C1c1cccnc1 (stereo unspecified)	0	0	0
C/C=C/c1ccc(OCCCCOc2ccccc2F)c(OC)c1	?	-125.2	0
COc1ccc2c(c1)CN([C@H](C)[C@@H]1CC[C@@H]3[C@H]4CC[C@H]5C[C@@H](O)CC[C@@]5(C)[C@H]4CC[C@]31C)CO2	?	-	0
Cc1cc2cc(OCC(=O)O)ccc2n1C	0	-113	0
C=CCNC(=O)c1ccc2nc(-c3ccccc3)c(-c3ccccc3)nc2c1	?	0	?
COc1cccc(C(=O)Nc2cc(C)ccc2NC(=O)COc2ccccc2)c1	14.1µM	0	-
Cc1cc(-c2ccccc2)oc(=O)c1NC(=O)c1ccccc1	0	-	-
CC1CCN(C(=O)c2ccc(SCc3ccccc3F)c([N+](=O)[O-])c2)CC1	?	0	25µM
COc1ccc(S(=O)(=O)N(CC(=O)NCCC(C)C)c2ccccc2)cc1OC	0	-	-
O=C(O)C1C2CCCCC2=C2CCCCC2C1C(=O)c1ccccc1 (stereo unspecified)	0	-	-
O=C(CC(c1ccccc1)c1ccccc1O)NCc1ccccc1 (stereo unspecified)	0	-	-
SMILES	ALDH1A1 block	PNC inhibitor	HPGD block
COc1ccc(C)c(S(=O)(=O)Nc2ccc(OCC(=O)O)cc2)c1	0	0	0
CCCc1cc2c(c(=O)o1)C(O)C1OC1C2=O (stereo unspecified)	4µM	-	-
COc1cccc(-c2nn(-c3ccccc3)cc2CNC(C)Cn2cncn2)c1 (stereo unspecified)	0	-	-
CNC(=O)[C@@]1(C)C=C[C@@H](Cc2ccccc2)N1C(=O)OC	0	-95.8	0
O=C(O)c1cccnc1SCc1cccc(Cl)c1	0	-	-
CC(Oc1ccc(Br)cc1)C(=O)Nn1c(=S)[nH]c2ncccc2c1=O (stereo unspecified)	0	0	0
O=C(COC(=O)c1ccc2c(c1Cl)C(=O)c1ccccc1C2=O)NC1CCCCC1	0	0	6.3µM
COc1ccc(Cl)cc1C(=O)NNC(=O)c1cccnc1	0	?	0
CCCCCCC(=O)N(O)C1CC(=O)N(c2ccc(Br)cc2)C1=O (stereo unspecified)	0.562µM	?	7.08µM
N#Cc1c(-c2ccc(F)cc2)cc(-c2cccnc2)nc1N	?	-88.9	?
O=C(Nc1cccnc1)c1ccc(NC(=O)c2ccco2)cc1	?	0	?
COCCNc1nc(-c2ccccc2CN(C)C)nc2ccccc12	0	-	0
CCOC(=O)C1=C(N)N(c2ccccc2Oc2ccccc2)C(=O)C1	0	0	0
COC(=O)c1c(NC(=O)CSc2nnnn2-c2ccccc2)sc2c1CCC(C(C)(C)C)C2 (stereo unspecified)	13µM	0	0
COc1ccccc1C1CC(c2ccccc2)=NN1C(=S)Nc1ccccc1 (stereo unspecified)	0	-	-
CCOC(=O)[C@H](CCc1ccccc1)N[C@@H](C)C(=O)N1[C@H](C(=O)O)C[C@H]2CCCC[C@@H]21	0	-	0
CCOc1ccc(N2C(=O)CC(N(Cc3ccco3)C(C)=O)C2=O)cc1 (stereo unspecified)	20µM	-	-
CC1CN(C(=O)c2ccccc2)c2ccccc2NC1=O (stereo unspecified)	0	0	0
O=C(CCCCCCCC(=O)NCC1CCCO1)NCC1CCCO1 (stereo unspecified)	0	0	?
Cn1c(=O)c2c(ncn2C[C@@H](O)CO)n(C)c1=O	0	-	0
Cc1cc(Cl)ccc1NC(=S)Nc1cccnc1	0	0	0
Cc1ccc(C(=O)NCc2ccccn2)c(Cl)c1	0	0	14µM

From PubChem
